# Inconclusive results are not listed. Entries that show only a call come without a potency. A number with no mark means an inactive call. Calls of active or inactive are those of the source. Calls come from the whole dose curve; as a rule, active = well fitted inhibition curve with a large enough effect; inconclusive = small, poorly fitted or top-dose-only effect; inactive = no such curve, though single readings can be large or run the other way.
# Assays:
# [1] = system: Zika virus NS2B-NS3 protease (unlinked complex); experiment: Primary screen GU Rhodamine qHTS for Zika virus inhibitors: Unlinked NS2B-NS3 protease assay (AID 1347159); note: nearly all actives have a fitted effect of over 60% in size
# Procedure, shortened: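 Enzyme 25 nM in Tris-HCl pH 8.0 + 0.01% Tween 20; compounds up to 114 microM, 15 min RT dark; + Rhod110 substrate 1.5 microM; read t0 and 15 min; delta fluorescence → % inhibition → 4-parameter Hill fit.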
# [2] = system: Zika virus NS2B-NS3 protease (linked construct); experiment: Primary screen NINDS Rhodamine qHTS for Zika virus inhibitors (AID 1347160); note: nearly all actives have a fitted effect of over 55% in size
# Procedure, shortened: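 Enzyme (25 nM, linked NS2B-NS3) was preincubated 15 min with compound in 10 mM Tris-HCl pH 8.0, 0.01% Tween 20. Rhodamine110 substrate (1.5 microM) was then added and fluorescence read at start and after 15 min.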
Compound,Potency [1],Potency [2],"activity change, negative = inhibition [1]","activity change, negative = inhibition [2]"
COc1ccc([C@@H]2OC[C@H]3[C@@H]2CO[C@@H]3c2ccc(OC3OC(CO)C(O)C(O)C3O)c(OC)c2)cc1OC (stereo partly drawn),inactive,inactive,–,–
CCOc1ccc(NC(=S)N2CCC(C(O)(c3ccccc3)c3ccccc3)CC2)cc1,inactive,inactive,–,–
OC[C@H]1O[C@@H](OCCc2ccc(O)cc2)[C@H](O[C@@H]2OC[C@](O)(CO)[C@H]2O)[C@@H](O)[C@@H]1O,inactive,inactive,–,–
C[C@@H]1O[C@@H](O[C@H]2[C@H](OC(=O)[C@]34CCC(C)(C)C[C@H]3C3=CCC5[C@@]6(C)C[C@H](O)[C@H](O[C@@H]7O[C@H](CO)[C@@H](O)[C@H](O)[C@H]7O)[C@@](C)(CO)C6[C@H](O)C[C@@]5(C)[C@]3(C)CC4)OC[C@H](O)[C@@H]2O)[C@H](O)[C@H](O)[C@H]1O[C@@H]1OC[C@@H](O)[C@H](O[C@@H]2OC[C@](O)(CO)[C@H]2O)[C@H]1O (stereo partly drawn),–,–,-1.32% [at 19.1 µM],21.5% [at 10.7 µM]
Cc1ccc(C(=O)N(CCCN)C(c2oc3cc(Cl)ccc3c(=O)c2Cc2ccccc2)C(C)C)cc1 (stereo not drawn),inactive,inactive,–,–
Cc1ccccc1-n1c([C@H](C)Nc2nc(N)nc3nc[nH]c23)nc2cccc(C)c2c1=O,inactive,inactive,–,–
CN(C)CCn1cc(S(=O)(=O)c2cccc(F)c2)c2cccnc21,inactive,inactive,–,–
CC(C)(C)NCCCNC(=O)c1cccc(Br)c1,inactive,inactive,–,–
CC[C@H](C)[C@H](NC(=O)[C@H]([C@@H](C)CC)N(C)C(C)=O)C(=O)N[C@H](C(=O)N[C@@H](CC(C)C)C(=O)[C@@]1(C)CO1)[C@@H](C)O,inactive,inactive,–,–
N#Cc1ccc(C(=O)N2CCC3(CC2)N=C(N)c2c(F)ccc(F)c2N3)cn1,inactive,inactive,–,–
CC(C)(C)Nc1nc(Nc2ccc(C(N)=O)cc2)cc(N)c1C#N,inactive,inactive,–,–
CC1=C(C(=O)O)/C(=C\CO[C@@H]2O[C@H](CO)[C@@H](O)[C@H](O)[C@H]2O)C(OC(=O)/C=C\c2ccc(O)cc2)C1 (stereo partly drawn),inactive,inactive,–,–
C=C(C)C(=O)O[C@H]1CC2=CC(C/C(C)=C\[C@H]3OC(=O)C(=C)[C@H]13)OC2=O (stereo partly drawn),inactive,inactive,–,–
CC(C)CNCc1ccc(-c2ccccc2S(=O)(=O)N2CCCC2)cc1,inactive,inactive,–,–
COc1ccccc1NC(=O)OCC1CCN(C(=O)OC(C)(C)C)CC1,inactive,inactive,–,–
COc1cc2c(cc1O)CC[C@H]1[C@@H]2CC[C@]2(C)[C@H](O)CC[C@@H]12,inactive,inactive,–,–
C[C@@H]1C[C@H]2O[C@@H]2/C=C\C=C\C(=O)Cc2c(Cl)c(O)cc(O)c2C(=O)O1,inactive,inactive,–,–
Nc1nc2c(c(N3CCNCC3)n1)CCC1=C2[C@@H]2CCCC[C@@H]2O1,inactive,inactive,–,–
O=C(O)c1cn(C2CC2)c2cc(N3C[C@@H]4C[C@H]3CN4)c(F)cc2c1=O,inactive,inactive,–,–
CCOC(=O)Nc1cc(-c2ccc(C)c(NS(C)(=O)=O)c2)nn2c(C)nnc12,inactive,inactive,–,–

Compound,Potency [1],Potency [2],"activity change, negative = inhibition [1]","activity change, negative = inhibition [2]"
FC(F)(F)c1cc(-c2ncn(/C=C\c3nnco3)n2)cc(C(F)(F)F)c1,inactive,inactive,–,–
CC(C)=CCC[C@](C)(O[C@@H]1O[C@H](CO)[C@@H](O)[C@H](O)[C@H]1O)[C@H]1CC[C@]2(C)[C@@H]1[C@H](O)CC1[C@@]3(C)CC[C@H](O)C(C)(C)C3[C@@H](O[C@@H]3O[C@H](CO)[C@@H](O)[C@H](O)[C@H]3O[C@@H]3OC[C@@H](O)[C@H](O)[C@H]3O)C[C@]12C (stereo partly drawn),inactive,inactive,–,–
CC1(C)CC[C@@]2(C(=O)O[C@@H]3O[C@H](CO)[C@@H](O)[C@H](O)[C@H]3O)C(C1)C1=CCC3[C@@]4(C)CC[C@@H](O[C@@H]5O[C@H](C(=O)O)[C@@H](O[C@@H]6OC[C@@H](O)[C@H](O)[C@H]6O)[C@H](O[C@@H]6OC[C@](O)(CO)[C@H]6O)[C@H]5O)C(C)(C)C4CC[C@@]3(C)[C@]1(C)C[C@H]2O (stereo partly drawn),inactive,inactive,–,–
CNS(=O)(=O)CC1CCC(N(C)c2ncnc3[nH]ccc23)CC1 (stereo not drawn),inactive,inactive,–,–
C=C(C)C1CCC2(C(=O)O[C@@H]3O[C@H](CO[C@@H]4O[C@H](CO)[C@@H](O)[C@H](O)[C@H]4O)[C@@H](O)[C@H](O[C@@H]4O[C@@H](C)[C@H](O)[C@@H](O)[C@H]4O)[C@H]3O)CCC3(C(=O)O)C(CCC4C5(C)CCC(O)C(C)(C)C5CCC43C)C12 (stereo partly drawn),inactive,inactive,–,–
CC(O)CO[C@@H]1O[C@H](CO)[C@@H](O)[C@H](O)[C@H]1O (stereo partly drawn),inactive,inactive,–,–
COc1cc(O)c2c(c1)C1=C[C@H](O)[C@@H](O)C[C@]1(C)OC2=O,inactive,inactive,–,–
Cn1ncnc1COc1nn2c(-c3cc(F)ccc3F)nnc2cc1C(C)(C)C,inactive,inactive,–,–
CCCN1CCN(c2ccc(C(=O)NC3(C(=O)NCC#N)CCCCC3)cc2)CC1,inactive,inactive,–,–
COC(=O)C1(C)c2[nH]c3ccccc3c2CCN1C(=O)CCl (stereo not drawn),inactive,inactive,–,–
CC(=O)N1CCc2ccc(O)c(OC3OC(COC4OCC(O)(CO)C4O)C(O)C(O)C3O)c2C1Cc1ccc(O)cc1 (stereo not drawn),inactive,inactive,–,–
C=C1C[C@]23C[C@H]1CC[C@H]2[C@@]1(C)CCC[C@@]2(C)C(=O)O[C@@H]([C@@H]3O)[C@@H]12,inactive,inactive,–,–
CON(C)C(=O)[C@H](O)[C@H](Cc1ccccc1)NC(=O)c1cc2cc(Cl)ccc2[nH]1,inactive,inactive,–,–
CCCCC1CCN(CCCC(=O)c2ccccc2C)CC1,inactive,inactive,–,–
COc1ccc(N(C)c2nc(C)nc3ccccc23)cc1,inactive,inactive,–,–
COC(=O)C1=CO[C@@H](O[C@@H]2O[C@H](CO)[C@@H](O)[C@H](O)[C@H]2O)[C@@H]2C(COC(C)=O)=C[C@H](O)[C@H]12,inactive,inactive,–,–
CC1OC(OC2C(OC3C(O[C@H]4CC[C@@]5(C)C(CC[C@]6(C)C5C(=O)C=C5C7CC(C)(C)CC(O)[C@]7(C)CC[C@]56C)C4(C)C)OC(C(=O)O)C(O)C3O)OCC(O)C2O)C(O)C(O)C1O (stereo partly drawn),inactive,inactive,–,–
O=C(O)COCCN1CCN([C@H](c2ccccc2)c2ccc(Cl)cc2)CC1,inactive,inactive,–,–
CS(=O)(=O)N(CC(=O)NCC1CC1)c1cc(C(F)(F)F)ccc1Cl,inactive,inactive,–,–
COc1ccc(CNC(=O)c2cc(-c3cncc(C)c3)ncc2-c2nccs2)nc1OC,inactive,inactive,–,–

Compound,Potency [1],Potency [2],"activity change, negative = inhibition [1]","activity change, negative = inhibition [2]"
O=C(O)/C=C/c1cc2c(cc1O[C@@H]1O[C@H](CO)[C@@H](O)[C@H](O)[C@H]1O)OCO2,inactive,inactive,–,–
Cc1ccc(-c2ccc3c(ccc4sc5c(c43)NC[C@@H](C)NC5=O)n2)cn1,inactive,inactive,–,–
COC(=O)C1=CO[C@@H](O[C@@H]2O[C@H](CO)[C@@H](O)[C@H](O)[C@H]2O)[C@@H]2C(CO)=CC[C@]12O,inactive,inactive,–,–
C/C=C(\C)C(=O)OCC1OC(OC2OC(COC(=O)/C(C)=C/C)C(OC3OC(CO)C(OC(=O)/C(C)=C/C)C(OC(=O)/C(C)=C/C)C3O)C(O)C2O)C(O)C(O)C1OC1OC(CO)C(OC(=O)/C(C)=C/C)C(OC(=O)/C(C)=C/C)C1O (stereo not drawn),inactive,inactive,–,–
CNCc1ccc(-c2cc(-c3nc(-c4ccc(S(=O)(=O)C(C)C)cc4)cnc3N)on2)cc1,inactive,inactive,–,–
COc1c2c(c(C)c3c1C(=O)OC3)OC1(C)CC(O)C34OC(OC)(OC3(C)C)C(O)CC4(C)C1C2 (stereo not drawn),inactive,inactive,–,–
C[C@@H]1C[C@@H]([C@@H](O)C(C)(C)O)O[C@H]2C[C@@]3(C)C(=C12)C[C@H](O)[C@H]1[C@@]2(C)CCC(=O)C(C)(C)C2CC[C@@]13C (stereo partly drawn),inactive,inactive,–,–
COc1ccc(-c2c(-c3cc(C(=O)O)ccn3)ncn2C)cc1,inactive,inactive,–,–
CS(=O)(=O)c1ccc(-c2nnc(/C=C/c3nnc(-c4ccc(C#N)cc4)o3)n2-c2ccccc2Cl)nc1,inactive,inactive,–,–
CC1(C)CCC2(C(=O)OC3OCC(O)C(O)C3O)CCC3(C)C(=CCC4C5(C)CC(O)C(OC6OC(COC7OCC(O)C(O)C7O)C(O)C(O)C6O)C(C)(C)C5CCC43C)C2C1 (stereo not drawn),inactive,inactive,–,–
Cn1c(=O)cc(N2CCCC(N)C2)n(Cc2cc(F)ccc2C#N)c1=O (stereo not drawn),inactive,inactive,–,–
COc1cc(C(=O)OC[C@@]2(O)CO[C@@H](O[C@H]3[C@H](Oc4ccc(C(=O)O)cc4OC)O[C@H](CO)[C@@H](O)[C@@H]3O)[C@@H]2O)ccc1O,inactive,inactive,–,–
O=C(Nc1c(-c2cccs2)nc2ccccn12)c1ccc(Cl)cc1,inactive,inactive,–,–
O=C(C(c1ccccc1)c1ccccc1)N1CCN(CC(O)COc2cccc3ncccc23)CC1 (stereo not drawn),inactive,inactive,–,–
O=C(O[C@H]1[C@@H]2C=CO[C@@H](O[C@@H]3O[C@H](CO)[C@@H](O)[C@H](O)[C@H]3O)[C@@H]2[C@@]2(CO)O[C@@H]12)c1ccccc1,inactive,inactive,–,–
CC(=O)O[C@@H]1[C@@H](O)[C@H](C)O[C@@H](O[C@H]2[C@@H]3C=CO[C@@H](O[C@@H]4O[C@H](CO)[C@@H](O)[C@H](O)[C@H]4O)[C@@H]3[C@@]3(CO)O[C@@H]23)[C@@H]1OC(=O)/C=C/c1ccccc1,inactive,inactive,–,–
C[C@H]1CC[C@@]2(OC1)O[C@H]1CC3C4CC[C@H]5C[C@@H](O)[C@H](O)C[C@]5(C)C4=CC(=O)[C@]3(C)[C@H]1[C@@H]2C (stereo partly drawn),inactive,inactive,–,–
COc1ccc(C2(O)CCC(N3CC[C@@H](NC(=O)CNC(=O)c4cccc(C(F)(F)F)c4)C3)CC2)cn1 (stereo partly drawn),inactive,inactive,–,–
CC(=O)O[C@@H]1C[C@@H](OC(C)=O)C(C)(C)/C=C/[C@H](C)[C@H](OC(C)=O)[C@@]2(O)C[C@H](C)[C@H](OC(=O)c3ccccc3)[C@@H]2/C=C/1C,inactive,inactive,–,–

# Source: PubChem BioAssay (NCATS)
